Screening results deposited in PubChem BioAssay by National Center for Advancing Translational Sciences (NCATS).
VDR inh = inhibitors of human vitamin D receptor | VDR-SRC2-3 peptide fluorescence polarization, 2 h | AID 504847 | Potency, µM, inactives show max response, negative = inhibition, hits mostly inhibitors | hit rate 0.93% among 400,000; further: on the % scale 0 is the no-effect control and ±100 the full control effect
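VDR–SRC2-3 interaction, FP format. Cmpds 23 nl via pintool, brief spin, 2 h ambient incubation.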
Tb PFK inh = blocks T. brucei phosphofructokinase; O15648; T. brucei PFK, ADP-Glo luminescence; Potency, µM (top dose mostly 57.5 µM), inactives show top-dose activity, negative = inhibition, actives largely listed as inhibitors; hit rate 0.17% among 330,000;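 further: 0% = uninhibited 1x PFK enzyme wells and -100% = no-enzyme wells; nearly all actives have a fitted effect of over 60% in size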
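Activity is normalized to no-enzyme wells (full inhibition) and 1.25 nM enzyme wells (no inhibition). Reaction: 0.5 mM F6P, 0.1 mM ATP, 45 min RT, ADP-Glo luminescence; concentration-response curves fitted and classed by quality.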
TDP1 block = blocks human tyrosyl-DNA phosphodiesterase 1. Q9NUW8. recombinant TDP1, AlphaScreen DNA substrate cleavage. Potency, µM (highest dose often 130 µM), inactives show at the highest dose activity change, negative = inhibition, hits mostly inhibitors. AID 485290. hit rate 0.28% among 350,000; further: on the % scale 0 is the no-effect control and ±100 the full control effect; nearly all actives have a fitted effect of over 40% in size
Target sequence (Q9NUW8 whole entry, looked up): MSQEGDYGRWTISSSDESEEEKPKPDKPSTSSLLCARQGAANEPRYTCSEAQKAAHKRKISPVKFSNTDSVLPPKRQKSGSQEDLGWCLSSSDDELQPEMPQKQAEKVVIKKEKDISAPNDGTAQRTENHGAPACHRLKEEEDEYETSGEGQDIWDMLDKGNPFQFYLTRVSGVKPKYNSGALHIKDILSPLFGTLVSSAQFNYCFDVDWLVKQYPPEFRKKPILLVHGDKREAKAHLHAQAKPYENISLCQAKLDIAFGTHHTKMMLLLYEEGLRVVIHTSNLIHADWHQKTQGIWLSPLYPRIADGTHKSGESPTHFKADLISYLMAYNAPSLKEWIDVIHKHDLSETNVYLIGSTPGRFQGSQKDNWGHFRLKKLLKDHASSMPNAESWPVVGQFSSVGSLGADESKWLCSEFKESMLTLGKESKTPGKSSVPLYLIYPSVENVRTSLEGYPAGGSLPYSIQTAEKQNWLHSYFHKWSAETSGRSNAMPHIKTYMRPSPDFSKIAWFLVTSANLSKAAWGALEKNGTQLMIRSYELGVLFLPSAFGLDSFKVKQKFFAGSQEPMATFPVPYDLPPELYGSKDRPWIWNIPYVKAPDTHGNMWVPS
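Recombinant E. coli-expressed Tdp1 (1 nM) preincubated with compound 15 min at RT, then 5'-biotin/3'-phosphotyrosine-FITC DNA substrate (15 nM) added for 5 min. AlphaScreen beads (10 ug/ml) added, 10 min RT; tyrosine-FITC cleavage read as signal loss.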
S-ASM inh = human S-ASM enzyme inhibition; placental ASM, HMU-PC fluorogenic substrate, 60 min; Potency, µM (titrated, usually from 57.5 µM), for the others: top-dose activity change, negative = inhibition, most hits filed as inhibitors; hit rate 0.006% among 340,000; AID 504937
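Fluorescence read-out (Ex 386 nm, Em 447 nm) after stopping the reaction at pH 10. Enzyme: ASM from human placenta; substrate HMU-PC0, 9 uM final; 60 min, 37 °C. Compound preincubation 10 min, ambient temperature.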
PLK1 PBD block = inhibitors of human PLK1 polo-box domain binding | P53350 | Plk1 PBD binding of FITC phosphopeptide, fluorescence polarization | Potency, µM, inactives show max response, negative = inhibition, actives largely listed as inhibitors | hit rate 2.8% among 360,000 | AID 720504; further: series mostly up to about 57 µM; on the % scale 0 is the no-effect control and ±100 the full control effect; nearly all actives have a fitted effect of over 65% in size
Pin1 inhibitor = blocks the human prolyl isomerase Pin1 | Q13526 | Pin1 FP peptide displacement, HiFluor488, 10 min | Potency, µM (titrated, usually from 115 µM), for inactives: at the highest dose activity, negative = inhibition, actives largely listed as inhibitors | hit rate 0.009% among 390,000 | AID 504891; active means well fitted inhibition curve with a large enough effect in the polarisation, with a control signal flat, not every such curve was filed as active; inconclusive means small, poorly fitted or top-dose-only effect, or effect the other way, or a change in a side signal; inactive means no such curve, though single readings can be large or run the other way; the % refers to the polarisation; further: on the % scale 0 is the no-effect control and ±100 the full control effect
Numbers without * were called inactive; ? = inconclusive; nt = not tested or not shown; ! = not confirmed by another sample; [ ] = dose if it differs, or a comment. Compounds with a hit are over-represented: about 3.1% of the library has one in this group of screens. Unless noted, the call rests on the fitted dose curve; in most records, active means well fitted curve in the direction sought with a large enough effect; inconclusive means small, poorly fitted or top-dose-only effect, or another doubt; inactive means no such curve, though single readings can be large; an effect the other way counts as inactive or inconclusive. Potency means the concentration at half of the fitted maximal effect.

SMILES	VDR inh	Tb PFK inh	TDP1 block	S-ASM inh	PLK1 PBD block	Pin1 inhibitor
COc1ccc2nc(C)cc(Nc3ccc(Cl)c(Cl)c3)c2c1	16%	nt	3%[12.3 µM]	nt	nt	5%
CCc1cccc(C)c1NC(=O)COCc1cc(-c2ccc3c(c2)OCO3)on1	5%	nt	5%	nt	nt	17%
COc1ccc(C(CC(=O)NCc2ccccc2)N2Cc3ccccc3C2=O)cc1 (stereo unspecified)	3%	nt	6%	nt	nt	1%
CCNc1nc(NC(C)C)nc(Oc2ccc(/C=N/O)cc2)n1	-18%	-5%	4%	1%	4.7µM*	4%
COc1cccc(C(=O)NNC(=O)c2ccccc2)c1	-2%	8%	4%	8%	4%	-3%
O=P1(O)OP(=O)(O)OP(=O)(O)O1.[Al]	0%	nt	8%	nt	nt	nt
CC1(C)NC(=O)N(CC(O)COc2ccccc2-c2ccccc2)C1=O (stereo unspecified)	-16%	1%	5%	0%	-3%	0%
O=C(O)c1ccccc1-c1c2cc(Br)c(=O)c(Br)c-2oc2c(Br)c(O)c(Br)cc12	35µM*	nt	-13%	nt	nt	nt
CCS(=O)(=O)n1nc(-c2ccco2)nc1SC	?	nt	6%	0%	9.5µM*	0%
COc1cc(C2Nc3ccccc3NC3=C2C(=O)CC(C)(C)C3)cc(OC)c1OC (stereo unspecified)	-26%	3%	nt	-2%	10%	0%
NCCCC(N)CC(=O)NC1CNC(=O)C(C2CC(O)N=C(N)N2)NC(=O)/C(=C/NC(N)=O)NC(=O)C(CO)NC(=O)C(CO)NC1=O (stereo unspecified)	2%	nt	4%	nt	nt	nt
COc1ccc(C(=O)O)cc1NC(=S)NC(=O)C(c1ccccc1)c1ccccc1	-9%	7%	7%[56.1 µM]	-14%	60µM*	-19%
CC(C)C(=O)N1CCC(n2nccc2NC(=O)CCOc2ccccc2)CC1	11%	0%	0%	8%	-5%	0%
CSCC[C@H](NC(=O)[C@H](CC(C)C)N1CCC(NC(=O)[C@@H](NC(=O)[C@H](Cc2ccccc2)NC(=O)[C@H](CO)NC(=O)[C@H](CC(=O)O)NC(=O)[C@@H](N)CCCCN)C(C)C)C1=O)C(N)=O (stereo partly specified)	-5%	nt	9%	nt	nt	nt
Cc1ccc(C)n1-c1ccc(C(=O)NC2CCN(Cc3ccccc3)CC2)cc1	-16%	0%	-3%	-1%	-12%	-2%
CCCCN(CC)CCNC(=O)C1CCN(c2nnc(C)c3c(C)n(-c4ccc(C)cc4)nc23)CC1	10%	nt	3%	nt	nt	60%
O=C(CSc1nnc(NC(=O)C2CC(=O)N(c3ccc(F)cc3)C2)s1)NCc1ccco1 (stereo unspecified)	79µM*	0%	2%	-5%	?	-5%
CCOCCCNC(=O)/C(C#N)=C/c1cc(Br)c(O)c(Br)c1	-13%	3%	nt	24%	21µM*	-5%
CC(c1n[nH]c(=S)n1Cc1ccccc1)N(C)C (stereo unspecified)	?	0%	5%	5%	19µM*	-6%
COc1ccccc1-c1cc(Nc2ccn[nH]2)ncn1	45µM*	nt	nt	nt	nt	nt
CNc1cccc(S(=O)(=O)N2CCCN(S(=O)(=O)c3ccc4c(c3)OCCO4)CC2)c1	nt	nt	0%	nt	nt	2%
COCCOC(=O)/C(C#N)=C/c1cn(Cc2ccccc2)nc1-c1cccnc1	?	5%	5%	0%	27µM*	3%
O=C(COC(=O)CSc1ccc([N+](=O)[O-])cc1)NC1CCCCCCC1	?	-9%	nt	-3%	24µM*	-2%
O=S(=O)(NCc1cc(-c2ccccc2Cl)no1)c1ccc(Cl)cc1	18µM*	1%	-2%	-11%	3.8µM*	-4%
Cc1cc2c(s1)c(/C=N/O)c(C(=O)NCc1ccccc1F)n2C	nt	nt	0%	nt	nt	0%
SMILES	VDR inh	Tb PFK inh	TDP1 block	S-ASM inh	PLK1 PBD block	Pin1 inhibitor
CC1(C)Cc2c(sc3ncn4c(=S)[nH]nc4c23)CO1	?	-7%	11%	-2%	30µM*	-1%
NC(=S)NNC(=O)C12CC3CC(CC(C3)C1)C2	-5%	1%	0%	3%	27µM*	-10%
Cc1cc(NC(=O)CN(C)S(=O)(=O)c2ccc3c(c2)CCC(=O)N3)ccc1Br	-15%	nt	2%	nt	nt	0%
COc1ccc(/C=C/C(=O)Nc2cc(C)on2)cc1	?	-4%	3%	3%	30µM*	2%
O=c1c2oc3ccccc3c2[nH]c(=S)n1-c1ccccc1	-19%	0%	-1%	-1%	27µM*	7%
O=NN(Cc1cccnc1)C(=O)NC1CCCCC1	nt	nt	nt	nt	27µM*	nt
Cc1nn(CC(=O)Nc2cccc(O)c2)c(=O)c2ccccc12	nt	nt	nt	nt	-4%	nt
CCCCN(CC)C(=O)CSc1nc2n[nH]c(C)c2c(=N)n1-c1cccc(Cl)c1	9%	nt	-1%	nt	nt	-3%
Cc1cnc(N2CCC(C(N)=O)CC2)nc1-c1cccc(N(C)C)c1	nt	nt	nt	nt	nt	2%
COc1cc(/C=C2/C(=N)N3C(c4ccccc4)=CSC3=NC2=O)ccc1OCC(=O)O	-24%	2%	6%	2.5µM*	?	-20%
CC(C)C[C@H](NC(=O)[C@H](Cc1ccccc1)NC(=O)[C@H](Cc1ccccc1)NC(=O)[C@@H](N)CO)C(=O)N[C@@H](CCCN=C(N)N)C(=O)N[C@@H](CC(N)=O)C(=O)O	-6%	nt	5%	nt	nt	nt
CC(C)=CCOc1ccc(/C=C/C(=O)c2ccc(OCC=C(C)C)cc2OCC(=O)O)cc1	10µM*	nt	3%	nt	nt	nt
Cc1ccc2c(c1)CCCN2C(=O)Nc1ccc2c(c1)OCO2	?	0%	11%	-3%	27µM*	-13%
N#CC1=C(N)Oc2n[nH]c(-c3cccs3)c2C1c1cccs1 (stereo unspecified)	7%	3%	2%	-6%	24µM*	?
CN(C)c1nc(NC2CCC(NC(=O)c3ccc(F)c(F)c3)CC2)nc2ccccc12 (stereo unspecified)	-17%	nt	13%	nt	nt	nt
Cc1ccc2c(c1)c1n[nH]c(=S)nc1n2CCc1ccccc1	?	-5%	nt	2%	?	3%
O=C(CCN1C(=O)c2ccccc2C1=O)NCc1ccc(F)cc1	-17%	-3%	nt	-2%	-1%	4%
O=S(=O)(c1ccccc1C(F)(F)F)N1CCN(c2nc(-c3cccs3)nc3ccccc23)CC1	2%	nt	0%	nt	nt	?
COc1ccc(C(C[N+](=O)[O-])c2c(-c3ccccc3)cc3ccccn23)cc1OC (stereo unspecified)	-11%	nt	7%	8%	-28%	0%
c1ccc(-c2nn3c(Cn4nnc5ccccc54)nnc3s2)cc1	-79%	-8%	-2%	-11%	13µM*	2%
CCN(CC)c1ccc(CN(C(=O)Cc2coc3ccc(C)cc23)C2CCS(=O)(=O)C2)cc1 (stereo unspecified)	1%	nt	7%	nt	nt	0%
CN1CCN2c3ccccc3CC3(C(=O)OC(C)(C)OC3=O)C2C1 (stereo unspecified)	-20%	nt	-1%	nt	nt	-19%
O=C1c2cccc3cccc(c23)N1Cc1cccc(F)c1	-7%	1%	79µM*	48%	3%	2%
Cc1ccc(NC(=O)CSc2nccn2-c2ccccc2)cc1	2%	nt	12%	nt	nt	-1%
